Experimental data published in PubChem BioAssay (EPA / NIEHS).
Active and inactive are the calls of the source. Rule for the calls: active = hit-call score of the fitted dose curve at least 0.9, where 1 is the maximum; inactive = score below 0.9.

How the values were obtained:
[1] = ATG_ISRE_CIS: Attagene CIS-FACTORIAL HepG2 Assay for human Interferon Regulatory Factor 1 (IRF1) binding to an Interferon-Stimulated Response Element (ISRE) (AID 2282948); conditions: HepG2 ISRE cis-reporter (Attagene), mRNA transcription readout; actives raise or lower the signal
Method in brief: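 Transiently transfected HepG2 cells carrying cis-element reporter units, dosed 24 hours. Reporter mRNA quantified by RT-PCR, fluorescent primer extension, HpaI digestion and capillary electrophoresis. Bidirectional fitting relative to DMSO.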

[2] = ATG_M_32_CIS: Attagene CIS-FACTORIAL HepG2 Assay for M32 Transcription Factor (Internal Marker) (AID 2282949); conditions: HepG2 Attagene cis-factorial M32 reporter, mRNA; actives raise or lower the signal;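 note: background control marker of the multiplexed CIS panel rather than a real target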
Method in brief: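 HepG2 cells transiently transfected with multiplexed cis-regulated reporter units, dosed 24 h. Reporter mRNA quantified by RT-PCR, 6-FAM labelling, HpaI digestion and capillary electrophoresis; bidirectional fit vs DMSO.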

[3] = ATG_M_06_CIS: Attagene CIS-FACTORIAL HepG2 Assay for M06 Transcription Factor (Internal Marker) (AID 2282950); conditions: HepG2 Attagene CIS-FACTORIAL M06 internal marker reporter; actives raise or lower the signal
Method in brief: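 Measured 24 h post-dosing in transiently transfected HepG2 cells, this internal-marker endpoint reports reporter mRNA via RT-PCR with fluorescent primer extension and capillary electrophoresis. DMSO served as negative control and baseline for bidirectional fitting.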

[4] = target: Hypoxia-inducible factor 1-alpha (Homo sapiens) (UniProt Q16665); test: ATG_HIF1a_CIS: Attagene CIS-FACTORIAL HepG2 Assay for human Hypoxia Inducible Factor 1 (HIF1A) (AID 2282951); conditions: HepG2 Attagene cis-factorial HIF1a reporter transcription; actives raise or lower the signal
Method in brief: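 Activity is fitted in both directions relative to DMSO. Reporter transcripts are read by RT-PCR, fluorescent primer extension and capillary electrophoresis after 24 h chemical treatment. The cells are HepG2 carrying transiently transfected cis-element-driven reporter units responding to endogenous factors.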

[5] = target: Hepatocyte nuclear factor 6 (Homo sapiens) (UniProt Q9UBC0); test: ATG_HNF6_CIS: Attagene CIS-FACTORIAL HepG2 Assay for human Hepatocyte Nuclear Factor 6 (HNF6) (AID 2282952); conditions: HepG2 Attagene cis-factorial HNF6 reporter transcription; actives raise or lower the signal
Method in brief: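 Transiently transfected HepG2 cells expressing cis-regulated reporter transcription units were exposed to chemical for 24 h in a 24-well format. Reporter transcript abundance was determined by fluorescence capillary electrophoresis.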

[6] = target: Heat shock factor protein 1 (Homo sapiens) (UniProt Q00613); test: ATG_HSE_CIS: Attagene CIS-FACTORIAL HepG2 Assay for human Heat Shock Transcription Factor 1 (HSE) (AID 2282953); conditions: HepG2 HSE cis-reporter, Attagene RNA transcription; actives raise or lower the signal
Method in brief: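 Reporter mRNA induction in HepG2 is measured 24 h after dosing, using transiently transfected multiplexed cis-regulated reporter units. Signal comes from capillary electrophoresis of labelled RT-PCR products, with DMSO as negative control.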

[7] = ATG_MRE_CIS: Attagene CIS-FACTORIAL HepG2 Assay for human Metal Responsive Element (MRE) (AID 2282954); conditions: HepG2 MRE cis-reporter transcription, Attagene multiplex; actives raise or lower the signal
Method in brief: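 Transient MRTU transfection of HepG2 (FuGene 6); 24 h dosing; total RNA → oligo(dT) RT, PCR, 6-FAM primer extension, HpaI cut, CE. Bidirectional fit vs DMSO.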

[8] = ATG_PBREM_CIS: Attagene CIS-FACTORIAL HepG2 Assay for human Phenobarbital-responsive Enhancer Module (PBREM) (AID 2282955); conditions: HepG2 PBREM cis-reporter, Attagene multiplexed transcription; actives raise or lower the signal
Method in brief: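 Endogenous transcription factor activity was read from reporter transcripts in transiently transfected human HepG2 liver cells after 24 h dosing. RT-PCR products were fluorescently labelled, HpaI-cut and sized by capillary electrophoresis; activity fitted bidirectionally against DMSO baseline.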

[9] = target: Paired box protein Pax-6 (Homo sapiens) (UniProt P26367); test: ATG_Pax6_CIS: Attagene CIS-FACTORIAL HepG2 Assay for human Paired Box 6 (PAX6) (AID 2282956); conditions: HepG2 CIS-FACTORIAL PAX6 reporter transcription, RNA readout; actives raise or lower the signal
Method in brief: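 HepG2 cells transiently transfected with cis-promoter-driven multiplexed reporter units sensing endogenous transcription factor activity; 24 h chemical exposure. Reporter mRNA quantified by RT-PCR, 6-FAM labelling, HpaI digestion and capillary electrophoresis; bidirectional fit versus DMSO baseline.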

[10] = ATG_PXRE_CIS: Attagene CIS-FACTORIAL HepG2 Assay for human Pregnane X Receptor Element (PXRE) (AID 2282957); conditions: HepG2 Attagene CIS-FACTORIAL PXRE reporter, mRNA; actives raise or lower the signal
Method in brief: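 Cis-element reporter mRNA in human hepatoma HepG2 cells is measured 24 h post-dosing by RT-PCR, primer-extension labeling and capillary electrophoresis; gain or loss of signal is fitted relative to DMSO.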

[11] = ATG_RORE_CIS: Attagene CIS-FACTORIAL HepG2 Assay for human RAR-related Orphan Receptor Element (RORE) (AID 2282959); conditions: HepG2 Attagene cis-factorial RORE reporter, mRNA; actives raise or lower the signal
Method in brief: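 RORE reporter transcripts reflecting endogenous factor activity were read after 24 h compound exposure of transfected HepG2 cells, using reverse transcription, PCR, fluorescent labelling and capillary electrophoresis sizing. Gain or loss fitted against DMSO.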

[12] = ATG_Sox_CIS: Attagene CIS-FACTORIAL HepG2 Assay for human SRY-box transcription factor (SOX) (AID 2282960); conditions: HepG2 Attagene cis-factorial SOX reporter, mRNA; actives raise or lower the signal
Method in brief: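 Reporter transcripts, measured by RT-PCR and capillary electrophoresis of labelled fragments, report endogenous SOX transcription factor activity. Transiently transfected human HepG2 cells receive chemical for 24 h; changes in either direction are fitted relative to DMSO.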

[13] = target: Transcription factor Sp1 (Homo sapiens) (UniProt P08047); test: ATG_Sp1_CIS: Attagene CIS-FACTORIAL HepG2 Assay for human Specificity Protein 1 (Sp1) (AID 2282961); conditions: HepG2 Sp1 cis-reporter transcription, actives raise or lower the signal
Method in brief: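 Read-out is reporter transcript level, measured by RT-PCR and fluorescent capillary electrophoresis after 24 h chemical treatment. System: transiently transfected HepG2 cells reporting endogenous transcription factor activity; gain or loss fitted against DMSO baseline.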

[14] = ATG_SREBP_CIS: Attagene CIS-FACTORIAL HepG2 Assay for human Sterol Regulatory Element Binding (SREBP) (AID 2282962); conditions: HepG2 Attagene cis-factorial SREBP reporter, mRNA; actives raise or lower the signal
Method in brief: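 HepG2 cells transiently transfected with multiplexed cis-promoter reporter units sensing endogenous transcription factors; reporter mRNA measured 24 h after dosing by RT-PCR, 6-FAM labeling, HpaI digestion and capillary electrophoresis. Bidirectional fit versus DMSO.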

[15] = target: Signal transducer and activator of transcription 3 (Homo sapiens) (UniProt P40763); test: ATG_STAT3_CIS: Attagene CIS-FACTORIAL HepG2 Assay for human Signal Transducer and Activator of Transcription 3 (STAT3) (AID 2282963); conditions: HepG2, Attagene cis-factorial STAT3 reporter transcription; actives raise or lower the signal
Method in brief: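 Endogenous STAT3-responsive cis-element activity was read in transiently transfected HepG2 cells after 24 h treatment. Reporter transcripts were quantified via RT-PCR and capillary electrophoresis, with DMSO as negative control and bidirectional curve fitting.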

[16] = ATG_TA_CIS: Attagene CIS-FACTORIAL HepG2 Assay for human TA Basal Promoter (AID 2282964); conditions: HepG2 Attagene CIS-factorial TA basal promoter reporter; actives raise or lower the signal
Method in brief: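 Cis-factorial format in HepG2: reporters report endogenous factors, not chimeric Gal4 fusions. After 24 h treatment, reporter transcripts were measured by RT-PCR-capillary electrophoresis fluorescence, analysed bidirectionally versus DMSO.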

[17] = ATG_TCF_b_cat_CIS: Attagene CIS-FACTORIAL HepG2 Assay for human T-Cell-Factor with beta-catenin (TCF/b-cat) (AID 2282965); conditions: HepG2 TCF/beta-catenin cis-reporter transcription, actives raise or lower the signal
Method in brief: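 Measured: reporter mRNA in HepG2 transiently transfected with cis-promoter reporter units, 24 h after chemical addition. Fitting was bidirectional, DMSO as negative control.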

[18] = ATG_TAL_CIS: Attagene CIS-FACTORIAL HepG2 Assay for human TAL Basal Promoter (AID 2282966); conditions: HepG2 Attagene cis-factorial TAL promoter reporter; actives raise or lower the signal;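 note: background control endpoint measuring basal TAL promoter reporter mRNA not a specific factor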
Method in brief: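 In this cell-based multiplex, HepG2 liver cells bearing cis-promoter reporter constructs are dosed for 24 hours. Total RNA is reverse-transcribed and amplified, labelled fragments are sized by capillary electrophoresis, and signal changes are fitted bidirectionally versus DMSO.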

[19] = ATG_TGFb_CIS: Attagene CIS-FACTORIAL HepG2 Assay for human Transforming Growth Factor (TGF) (AID 2282967); conditions: HepG2 Attagene CIS TGFb reporter, mRNA transcription; actives raise or lower the signal
Method in brief: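 Multiplexed cis-reporter HepG2 system, 24 h treatment; mRNA induction read by fluorescence after RT-PCR and CE; DMSO negative control, bidirectional curve fitting.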

[20] = ATG_PPRE_CIS: Attagene CIS-FACTORIAL HepG2 Assay for human Peroxisome Proliferator-activated Response Element (PPRE) (AID 2282958); conditions: HepG2 PPRE cis-element reporter, Attagene transcription factor profiling; actives raise or lower the signal
Method in brief: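 Endogenous PPRE-driven transcription is measured in HepG2 cells carrying transfected multi-reporter constructs. Reporter transcripts are quantified by RT-PCR, HpaI digestion and capillary electrophoresis 24 h after dosing. DMSO baseline, bidirectional fit.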

Measured: AC50

Hypoxia-inducible factor 1-alpha (Homo sapiens), sequence (Q16665 whole entry, looked up): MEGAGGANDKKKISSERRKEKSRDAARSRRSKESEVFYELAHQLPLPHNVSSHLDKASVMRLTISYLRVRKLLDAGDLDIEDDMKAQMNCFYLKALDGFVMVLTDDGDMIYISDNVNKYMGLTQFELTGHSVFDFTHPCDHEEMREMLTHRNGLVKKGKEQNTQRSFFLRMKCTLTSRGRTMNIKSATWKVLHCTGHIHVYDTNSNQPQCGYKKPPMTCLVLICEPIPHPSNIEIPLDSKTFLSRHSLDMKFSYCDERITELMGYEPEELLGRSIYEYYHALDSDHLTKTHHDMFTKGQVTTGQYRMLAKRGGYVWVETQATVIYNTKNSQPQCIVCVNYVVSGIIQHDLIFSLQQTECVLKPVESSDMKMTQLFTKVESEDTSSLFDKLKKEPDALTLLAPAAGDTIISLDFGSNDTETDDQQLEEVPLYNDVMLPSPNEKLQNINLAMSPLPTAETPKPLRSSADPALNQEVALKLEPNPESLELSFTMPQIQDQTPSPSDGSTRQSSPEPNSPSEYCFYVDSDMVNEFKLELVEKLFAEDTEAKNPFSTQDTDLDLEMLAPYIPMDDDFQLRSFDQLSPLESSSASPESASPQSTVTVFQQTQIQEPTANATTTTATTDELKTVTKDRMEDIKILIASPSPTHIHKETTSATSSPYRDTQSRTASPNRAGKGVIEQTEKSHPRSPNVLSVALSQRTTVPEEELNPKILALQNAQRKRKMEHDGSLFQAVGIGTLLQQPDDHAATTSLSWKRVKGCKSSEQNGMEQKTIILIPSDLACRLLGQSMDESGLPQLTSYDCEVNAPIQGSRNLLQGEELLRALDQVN
Transcription factor Sp1 (Homo sapiens), sequence (P08047 whole entry, looked up): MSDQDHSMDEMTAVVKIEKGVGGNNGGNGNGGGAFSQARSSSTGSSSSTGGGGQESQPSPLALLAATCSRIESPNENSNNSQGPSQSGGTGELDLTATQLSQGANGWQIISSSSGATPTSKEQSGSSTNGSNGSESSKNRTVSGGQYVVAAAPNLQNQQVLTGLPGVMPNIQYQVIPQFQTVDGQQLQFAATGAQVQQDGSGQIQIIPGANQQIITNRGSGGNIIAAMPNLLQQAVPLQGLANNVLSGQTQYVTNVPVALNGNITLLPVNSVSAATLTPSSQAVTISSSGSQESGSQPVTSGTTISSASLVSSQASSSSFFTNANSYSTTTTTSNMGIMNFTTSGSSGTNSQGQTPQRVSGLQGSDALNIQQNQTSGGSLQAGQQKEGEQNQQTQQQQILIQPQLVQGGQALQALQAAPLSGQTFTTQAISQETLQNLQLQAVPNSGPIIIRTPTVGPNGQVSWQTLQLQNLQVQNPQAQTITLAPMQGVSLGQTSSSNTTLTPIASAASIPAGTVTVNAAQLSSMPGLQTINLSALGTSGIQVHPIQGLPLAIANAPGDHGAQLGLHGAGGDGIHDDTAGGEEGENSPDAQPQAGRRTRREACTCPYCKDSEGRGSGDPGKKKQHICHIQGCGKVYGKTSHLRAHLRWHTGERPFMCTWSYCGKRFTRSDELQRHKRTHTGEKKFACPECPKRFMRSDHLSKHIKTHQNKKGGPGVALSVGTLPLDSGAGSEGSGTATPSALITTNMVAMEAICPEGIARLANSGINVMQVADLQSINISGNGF
Signal transducer and activator of transcription 3 (Homo sapiens), sequence (P40763 whole entry, looked up): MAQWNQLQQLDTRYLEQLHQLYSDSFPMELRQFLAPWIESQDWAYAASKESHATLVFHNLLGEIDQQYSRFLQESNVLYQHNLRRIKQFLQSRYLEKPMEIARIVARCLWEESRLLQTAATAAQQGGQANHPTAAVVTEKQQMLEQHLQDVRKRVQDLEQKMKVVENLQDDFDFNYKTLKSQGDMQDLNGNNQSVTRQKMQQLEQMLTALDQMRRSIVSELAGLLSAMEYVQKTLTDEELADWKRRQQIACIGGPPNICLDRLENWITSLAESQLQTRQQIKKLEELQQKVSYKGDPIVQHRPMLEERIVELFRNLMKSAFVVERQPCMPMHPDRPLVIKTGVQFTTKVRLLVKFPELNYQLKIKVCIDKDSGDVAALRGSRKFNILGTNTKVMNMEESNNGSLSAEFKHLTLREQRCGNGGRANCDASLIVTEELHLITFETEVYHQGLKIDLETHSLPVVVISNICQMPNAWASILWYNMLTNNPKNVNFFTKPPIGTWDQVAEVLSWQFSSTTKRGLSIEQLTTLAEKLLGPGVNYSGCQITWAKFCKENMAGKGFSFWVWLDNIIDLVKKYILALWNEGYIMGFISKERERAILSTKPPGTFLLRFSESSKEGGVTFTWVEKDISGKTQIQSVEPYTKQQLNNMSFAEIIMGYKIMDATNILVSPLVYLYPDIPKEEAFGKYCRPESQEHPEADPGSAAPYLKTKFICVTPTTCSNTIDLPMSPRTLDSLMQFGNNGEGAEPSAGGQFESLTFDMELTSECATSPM
Paired box protein Pax-6 (Homo sapiens), sequence (P26367 whole entry, looked up): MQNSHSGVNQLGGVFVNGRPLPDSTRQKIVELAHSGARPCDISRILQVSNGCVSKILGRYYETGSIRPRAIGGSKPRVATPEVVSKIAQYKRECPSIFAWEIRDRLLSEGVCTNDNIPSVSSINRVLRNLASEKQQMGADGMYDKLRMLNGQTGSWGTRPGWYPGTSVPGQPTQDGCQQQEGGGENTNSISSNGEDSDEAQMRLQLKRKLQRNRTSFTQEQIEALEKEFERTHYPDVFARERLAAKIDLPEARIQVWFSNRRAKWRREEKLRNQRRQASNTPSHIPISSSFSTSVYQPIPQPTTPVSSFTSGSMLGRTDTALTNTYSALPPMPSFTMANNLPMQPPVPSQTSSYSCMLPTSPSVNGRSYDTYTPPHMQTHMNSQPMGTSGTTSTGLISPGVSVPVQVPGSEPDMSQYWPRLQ
Heat shock factor protein 1 (Homo sapiens), sequence (Q00613 whole entry, looked up): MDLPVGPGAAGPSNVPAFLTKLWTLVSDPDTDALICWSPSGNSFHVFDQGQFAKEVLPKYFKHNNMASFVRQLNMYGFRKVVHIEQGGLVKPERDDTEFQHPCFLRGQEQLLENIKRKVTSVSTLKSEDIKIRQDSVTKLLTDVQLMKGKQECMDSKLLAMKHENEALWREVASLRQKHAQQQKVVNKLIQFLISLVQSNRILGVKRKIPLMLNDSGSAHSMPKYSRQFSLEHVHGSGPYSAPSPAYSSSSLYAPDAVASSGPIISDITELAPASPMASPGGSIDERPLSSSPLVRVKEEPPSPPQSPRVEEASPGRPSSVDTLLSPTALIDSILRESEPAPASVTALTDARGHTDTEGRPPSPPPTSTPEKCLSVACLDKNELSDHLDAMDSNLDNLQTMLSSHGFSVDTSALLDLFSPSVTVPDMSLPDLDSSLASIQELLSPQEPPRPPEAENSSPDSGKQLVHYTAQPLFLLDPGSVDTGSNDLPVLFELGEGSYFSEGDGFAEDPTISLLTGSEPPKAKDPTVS
Hepatocyte nuclear factor 6 (Homo sapiens), sequence (Q9UBC0 whole entry, looked up): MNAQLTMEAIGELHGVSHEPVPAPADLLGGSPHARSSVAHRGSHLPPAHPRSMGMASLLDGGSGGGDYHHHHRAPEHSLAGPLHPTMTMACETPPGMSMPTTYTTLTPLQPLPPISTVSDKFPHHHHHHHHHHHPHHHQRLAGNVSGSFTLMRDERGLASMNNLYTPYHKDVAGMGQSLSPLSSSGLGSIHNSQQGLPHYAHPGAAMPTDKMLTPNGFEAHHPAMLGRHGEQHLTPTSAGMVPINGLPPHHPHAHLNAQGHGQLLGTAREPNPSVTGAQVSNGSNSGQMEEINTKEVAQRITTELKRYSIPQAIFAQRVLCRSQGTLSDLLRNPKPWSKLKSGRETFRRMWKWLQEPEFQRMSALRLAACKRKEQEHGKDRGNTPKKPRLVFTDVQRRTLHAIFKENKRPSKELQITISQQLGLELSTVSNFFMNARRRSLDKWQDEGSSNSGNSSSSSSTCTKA

OCC1CCC(CO)CC1 (stereo not given)
inactive: [1] | [2] | [3] | [4] | [5] | [6] | [7] | [8] | [9] | [10] | [11] | [12] | [13] | [14] | [15] | [16] | [17] | [18] | [19]

COCC1CCC(CO)CC1 (stereo not given)
inactive: [1] | [2] | [3] | [4] | [5] | [6] | [7] | [8] | [9] | [10] | [20] | [11] | [12] | [14] | [15] | [16] | [17] | [18] | [19]

O=C(F)C(F)(F)C(F)(F)C(F)(F)C(=O)F
inactive: [1] | [2] | [3] | [4] | [5] | [6] | [7] | [8] | [9] | [10] | [20] | [11] | [14] | [15] | [16] | [17] | [18] | [19]

O=C(O)c1cccc(C(=O)O)n1
inactive: [1] | [2] | [3] | [4] | [5] | [6] | [7] | [8] | [9] | [10] | [20] | [11] | [13] | [14] | [15] | [16] | [17] | [18] | [19]

CCCCCCCCCCCCCCCCCC[N+](C)(C)Cc1ccccc1
active: [1] 12.8 µM | [5] 10.1 µM | [7] 7.27 µM | [20] 79.8 µM | [14] 13.2 µM | [15] 88.9 µM
inactive: [2] | [3] | [4] | [6] | [8] | [9] | [10] | [11] | [16] | [17] | [18] | [19]

C/C=C/C(=O)C1=C(C)CCCC1(C)C
active: [1] 69.9 µM | [5] 65.5 µM | [6] 63.7 µM | [7] 36.5 µM | [9] 39.7 µM | [10] 2.03 µM | [12] 46.1 µM | [14] 44.9 µM | [17] 62.7 µM
inactive: [2] | [3] | [4] | [8] | [11] | [15] | [16] | [18] | [19]

COc1ccccc1NC(=O)c1cc2ccccc2cc1O
active: [1] 82.7 µM | [4] 22.7 µM | [5] 137 µM | [6] 57.3 µM | [7] 23.3 µM | [8] 6.07 µM | [9] 54.8 µM | [10] 1.63 µM | [13] 27.7 µM | [14] 55.5 µM | [17] 123 µM
inactive: [2] | [3] | [20] | [11] | [15] | [16] | [18] | [19]
